# Source: PubChem
# NPC1 promoter act = qHTS Assay for NPC1 Promoter Activators; Huh7 NPC1 promoter luciferase reporter, 24 h; Potency, µM (titrated, usually from 9.22 µM), inactives show at the highest dose activation, hits mostly activators; 2.4% of 320,000 active; note: % of control where 0% means no effect; nearly all actives have a fitted effect of over 60% in size
#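 Stable NPC1-promoter luciferase Huh7 line; cpd (DMSO) 24 h, 37 °C, 5% CO2; Amplite luciferase reagent 10 min RT; luminescence readout. qHTS format.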
# ELG1 DNA repair = qHTS screen for small molecules that inhibit ELG1-dependent DNA repair in human embryonic kidney (HEK293T) cells expressing luciferase-tagged ELG1 | Potency, µM (top dose mostly 46.1 µM), without a hit: at the highest dose activity change, negative = inhibition, most hits filed as inhibitors | HEK293T ELG1-luciferase reporter, luminescence, 16 h; DNA damage induced by 5-fluorouridine | 2.3% of 330,000 active; note: % is set by controls: 0 for no effect and ±100 for the full control effect; nearly all actives have a fitted effect of over 55% in size
#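 5-Fluorouridine DNA damage + compound/DMSO, 2,000 cells/well, 16 h, 37 °C/5% CO2. ONE-Glo, 30 min RT, luminescence. Readout = decrease in reporter signal.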
# SMN2 splice up = qHTS Assay for Enhancers of SMN2 Splice Variant Expression; HEK293 SMN2-luciferase splicing reporter, luminescence, 30-36 h; Potency, µM (highest dose often 46.1 µM), for the others: at the highest dose activity change, positive = activation, usual class: activators; 2.8% of 210,000 active; note: % of control where 0% means no effect; nearly all actives have a fitted effect of over 55% in size
#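 HEK293 cells carry an SMN2 minigene-luciferase reporter in which exon 7 inclusion puts luciferase in frame. Cells were seeded at 2000 cells/well, attached for 10-12 hours, then exposed to compounds for 30-36 hours at 37C before ONE-Glo luminescence.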
# Rab9 promoter act = qHTS Assay for Rab9 Promoter Activators. Huh7 Rab9 promoter-luciferase reporter, luminescence, 24 h. Potency, µM (series often up to 9.22 µM), without a hit: at the top dose activation, negative = inhibition, most hits filed as activators. 2.8% of 320,000 active; note: % of control where 0% means no effect; nearly all actives have a fitted effect of over 60% in size
#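 Huh7 cells stably carrying a Rab9 promoter-luciferase reporter, 1500 cells per well in OP-MEM I with 10% FBS, treated with compound 24 hours at 37C. Luciferase activity read by luminescence after 10 minutes with Amplite reagent.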
# FLuc modulator = qHTS profiling assay for firefly luciferase inhibitor/activator using purifed enzyme and Km concentrations of substrates (counterscreen for miR-21 project); Luciferin 4-monooxygenase (Photinus pyralis), P08659; purified FLuc, Km substrates, luminescence inhibition; 6.9% of 360,000 active; AID 588342, 2011; Potency, µM (highest dose often 57.5 µM), for inactives: at the highest dose activity change, negative = inhibition, actives largely listed as inhibitors;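 note: plate controls were vehicle for no effect and reference inhibitor for full effect; nearly all actives have a fitted effect of over 55% in size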
# Target sequence (P08659 whole entry, looked up): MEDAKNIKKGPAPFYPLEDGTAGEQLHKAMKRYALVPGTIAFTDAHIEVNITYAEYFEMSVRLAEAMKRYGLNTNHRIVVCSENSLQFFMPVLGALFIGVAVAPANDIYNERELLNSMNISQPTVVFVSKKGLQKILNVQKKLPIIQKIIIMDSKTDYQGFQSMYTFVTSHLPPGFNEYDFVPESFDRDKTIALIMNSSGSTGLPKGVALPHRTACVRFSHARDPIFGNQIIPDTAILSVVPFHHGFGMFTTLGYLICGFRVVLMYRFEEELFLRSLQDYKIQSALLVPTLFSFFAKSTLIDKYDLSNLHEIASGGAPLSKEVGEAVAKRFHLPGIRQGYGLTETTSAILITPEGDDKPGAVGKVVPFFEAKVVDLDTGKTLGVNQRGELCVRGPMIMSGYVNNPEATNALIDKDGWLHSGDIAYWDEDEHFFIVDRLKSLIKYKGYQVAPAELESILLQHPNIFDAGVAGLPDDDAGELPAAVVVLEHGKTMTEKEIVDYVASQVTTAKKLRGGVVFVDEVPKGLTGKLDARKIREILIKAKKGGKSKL
#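 Purified P. pyralis luciferase, 10 nM final, with Km-level 10 uM D-luciferin and 10 uM ATP in 50 mM Tris acetate pH 7.5, 10 mM Mg acetate, 0.01% Tween-20, 0.05% BSA; 6-point qHTS titration about 60 µM downward; luminescence read.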
# ELG1 genotox = qHTS screen for small molecules that induce genotoxicity in human embryonic kidney (HEK293T) cells expressing luciferase-tagged ELG1. HEK293T ELG1-luciferase reporter, luminescence, 16 h. 1.3% of 330,000 active. Potency, µM (doses to about 46 µM), inactives show at the highest dose activity change, positive = activation, most hits filed as activators; note: % of control where 0% means no effect; nearly all actives have a fitted effect of over 60% in size
#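 HEK293T cells expressing luciferase-tagged ELG1 were exposed to compound or DMSO vehicle for 16 hr at 37 °C and 5% CO2. Luciferase activity was then measured with ONE-Glo after 30 min at room temperature.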
# * hit, by the source's call; ? = inconclusive; . = no result shown; [ ] = another dose, or the depositor's remark. A selection: hits, their analogues and other compounds. The true share with any hit is near 9.2%. Calls come from the whole dose curve; as a rule, active = well fitted curve in the direction sought with a large enough effect; inconclusive = small, poorly fitted or top-dose-only effect, or another doubt; inactive = no such curve, though single readings can be large; an effect the other way counts as inactive or inconclusive. Potency is the fitted concentration of half-maximal effect.
SMILES,NPC1 promoter act,ELG1 DNA repair,SMN2 splice up,Rab9 promoter act,FLuc modulator,ELG1 genotox
C=CC(C1=CC(=O)C(OC)=CC1=O)c1ccccc1 (stereo unspecified),.,.,1.0%,.,.,.
O=C1c2ccccc2C(=O)N1CCCCN(C(=O)c1cc([N+](=O)[O-])ccc1Cl)c1ccc(Cl)cc1,-9.2%,20.6µM*,-29.9%,-3.0%,1.0%,-12.6%
OCCC1CN(Cc2cnc(-c3ccc(Cl)cc3)nc2)CCN1C1CCCC1 (stereo unspecified),1.5%,6.51µM*,.,-14.8%,-1.2%,-0.3%
O=C(/C=C/Nc1ccccc1O)c1ccco1,0.7%,?,.,?,2.39µM*,20.6µM*
CCSc1ccccc1C(=O)N1CCN(c2nc3ccccc3s2)CC1,.,.,.,.,-12.6%,.
CN(C)c1cccc(C(=O)Nc2nc3ccccc3[nH]2)c1,0.447µM*,?,.,0.316µM*,0.601µM*,?
Cc1ccc2nc(SCC(=O)Nc3ccccc3N3CCOCC3)c(C#N)cc2c1,-29.5%,4.11µM*,-11.1%,-21.6%,0.9%,-1.6%
CCc1ccc(S(=O)(=O)c2nnn3c2nc(NCc2cccc(OC)c2)c2cc(Cl)ccc23)cc1,.,.,2.0%,.,0.8%,.
CCc1ccc(C(=O)NNC(=O)CN2C(=O)NC(CC)(c3ccccc3)C2=O)cc1 (stereo unspecified),4.7%,16.2%,.,-1.3%,16.9µM*,1.5%
C/C(CC(=O)Nc1cc(Cl)ccc1Cl)=N\NC(=O)COc1cccc(C)c1,2.0%,0.4%,.,3.5%,0.1%,5.1%
Cc1noc2ncnc(Oc3ccc(Cl)cc3Cl)c12,-0.4%,9.6%,4.8%,1.9%,-9.3%,0.2%
Cc1ccccc1N(Cc1cc(=O)[nH]c2ccccc12)C(=O)C(C)C,-6.4%,8.1%,.,-10.6%,-1.3%,-1.1%
O=C(Nc1nccs1)c1ccc(-c2ccc(Cl)cc2Cl)o1,3.55µM*,?,14.1µM*,3.16µM*,0.849µM*,?
Cc1c(/C=N/NC(=O)c2cccnc2)c2ccccc2n1Cc1ccccc1,-9.4%,?,-60.8%,-15.8%,-4.7%,2.8%
COc1ccc(CCNC(=O)CCc2nnc(Cc3ccc4c(c3)OCO4)o2)c(OC)c1,-1.2%,-15.0%,.,0.1%,-0.6%,-1.0%
CCCS(=O)(=O)NCc1cn2cccc(C)c2n1,-3.9%,10.6%,19.6%,0.5%,-1.2%,4.0%
Cc1ccc(C)c(OCCn2cc(/C=C(\C#N)C(=O)NCc3cccs3)c3ccccc32)c1,-1.6%,5.8µM*,3.8%,2.4%,5.8%,-2.0%
CC(/C=C/c1ccccc1)=N\NC(=O)c1ccc2c(c1)OCCO2,-5.8%,2.7%,-5.7%,-5.3%,?,2.3%
O=C(Nc1nnc(SCc2cccnc2)s1)C1CC(=O)N(c2ccc(F)cc2)C1 (stereo unspecified),1.1%,-4.4%,.,-5.8%,-0.5%,-1.4%
CCCC(=O)N1CCN(c2nc3ccccc3s2)CC1,1.41µM*,?,.,1.12µM*,7.57µM*,?
N#CC1=C(N)Oc2c(ccc3cccnc23)C1c1ccccc1 (stereo unspecified),-27.8%,13µM*,.,-19.3%,0.4%,-3.3%
CCCC[C@@H]1C[C@H]1C(NC(=O)c1cccnc1)c1ccc(Cl)cc1 (stereo partly specified),.,.,-78.2%,.,.,.
O=c1[nH]c(C2CCN(S(=O)(=O)c3ccc(S(=O)(=O)NC4CC4)cc3)CC2)nc2c1nnn2Cc1cccc(F)c1,-0.8%,13µM*,.,0.0%,1.2%,-0.8%
CCN1CCN(c2cc3c(nn2)Oc2ccccc2N3C)CC1,28.6%,?,15.8µM*,?,16.9µM*,?
CCOC(=O)Cn1nc(C)c(-c2ccccc2)c1N,-1.4%,14.2%,-5.5%,5.1%,-4.9%,-0.5%
SMILES,NPC1 promoter act,ELG1 DNA repair,SMN2 splice up,Rab9 promoter act,FLuc modulator,ELG1 genotox
C/C(=N\NC(=O)c1nn(C)c(C)c1Br)c1cccc(NC(=O)c2ccoc2C)c1,25.9%,?,9.2%,?,2.39µM*,15.7%
COc1ccc(NC(=O)c2c(Cl)n(C)c3ccccc23)cc1,27.5%,?,?,27.6%,9.53µM*,16.8%
Cc1cc2oc(C(=O)Nc3nonc3C)c(C)c2cc1C,1.12µM*,?,.,3.98µM*,2.39µM*,10.3µM*
CCCc1ccc(OCc2ccc(C(=O)N3CCN(c4ccccn4)CC3)o2)c(OC)c1,?,16.4µM*,?,?,?,-31.2%
CC(C)OC(=O)Nc1ccc2c(c1)N(C(=O)N1CCN(C)CC1)c1ccccc1CC2,?,?,.,?,6.01µM*,?
O=C(CCC(=O)N1CCSc2ccccc21)NCc1ccccc1,0.6%,20.5%,.,2.7%,-0.4%,-6.6%
CC(=O)c1ccc(N=Nc2ccc(N(C)C)cc2)cc1,0.562µM*,?,14.0%,0.398µM*,0.301µM*,?
CC(=O)c1c(C)[nH]c(C(=O)OCC(=O)Nc2ccc(Cl)cc2[N+](=O)[O-])c1C,-25.8%,3.66µM*,-77.4%,-11.6%,-0.2%,2.6%
COC(=O)N1C2=C(c3ccccc3[C@@H]1CC(=O)Nc1ccc3ccc4cccc5ccc1c3c45)[C@@H]1C(=O)N(c3ccccc3)C(=O)[C@@H]1[C@H](C)C2,.,.,-3.5%[9.22 µM],.,.,.
COc1ccccc1CNC(=O)CN1C(=O)COc2ccc(S(=O)(=O)Nc3ccccc3)cc21,.,.,.,.,-18.2%,.
O=C(/C=C\Nc1ccccn1)c1ccc(Cl)cc1,0.282µM*,?,1µM*,0.1µM*,0.19µM*,?
CCOc1ccc2ncc(S(=O)(=O)c3ccccc3)c(N3CCC4(CC3)OCCO4)c2c1,-2.7%,?,18.6%,-3.5%,-5.0%,-3.0%
COc1ccc(-n2ncc3c(N4CCN(c5cccc(C)c5)C(C)C4)ncnc32)cc1 (stereo unspecified),.,.,.,.,-2.3%,.
CCOC(=O)c1[nH]c2ccc(Br)cc2c1NC(=O)CCN1CCCC(C)(C)C1,0.1%,3.9%,-1.6%,-2.4%,-10.5%,-4.2%
COc1ccc(CC(=O)N2CCc3ccccc3C2)cc1,-5.2%,?,.,-0.5%,?,9.8%
COc1ccc(NC2=C(c3ccc(OC)cc3)C(=O)c3ccccc32)cc1,5.8%,-5.7%,-4.5%[1.84 µM],12.1%,-2.4%,5.0%
Cc1ccc(C2CCN(C(=O)Nc3ccccc3)C2)cc1 (stereo unspecified),4.47µM*,?,?,3.98µM*,12µM*,?
CN(C)c1ccc(/C=N/O)cc1,4.1%,23.2%,27.3%,10.4%,-19.5%,5.1%
COc1ccc(NS(=O)(=O)c2cccc(C(=O)NNC(=O)c3cncc(Br)c3)c2)cc1,1.6%,2.0%,.,0.3%,4.6%,-0.5%
NC(=O)C1CCN(c2nc(-c3ccccc3Br)cs2)CC1,10.0%,?,.,0.5%,?,?
